In PubChem BioAssay (NCI) one finds growth data, which are given here for 16 compounds.

Compounds without any hit were thinned out: in the full panel of roughly 83,000, 20% have a hit.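 The test compound was applied at a single concentration to cells in 96-well plates for 48 hours, and percent growth was recorded.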 Values without a mark were called inactive. Active and inactive are the calls of the source. The calls were made as follows: active = growth percent below 10; inactive = the rest.

Test systems include NCI-H23 lung; NCI-H226 lung; NCI-H322M lung; HOP-62 NSCLC; NCI-H460 lung; NCI-H522 lung; A549/ATCC NSCLC; 786-0 renal; COLO 205 colon.
Common to all, as to assay: NCI-60 one-dose screen, 48 h (100 = growth as untreated, 0 = no growth, -100 = all killed)
What all share (details): 10 µM unless noted

Regarding `CCn1c(=O)c(C(=O)NCCCO)c(O)c2ccccc21`, the growth with NCI-H23 lung is 110%; with NCI-H226 lung, 99.1%; in the test on NCI-H322M lung it was 134%; in the test with HOP-62 NSCLC it was 101%; with NCI-H460 lung it was 111%; in the test on NCI-H522 lung, 101%. Besides, the growth in the test on A549/ATCC NSCLC is 103%; in the test on 786-0 renal it was 106%; in the test on COLO 205 colon, 110%.

For `Cc1c(C(N)=O)sc2ncn(CC(=O)NN=C3CCCCC3)c(=O)c12`, the growth is 111% in the test with NCI-H23 lung; 96.7% with NCI-H226 lung; 116% in the test with NCI-H322M lung; 104% in the test on HOP-62 NSCLC; 115% in the test on NCI-H460 lung; 83.8% with NCI-H522 lung. For the same compound, the growth in the test with A549/ATCC NSCLC was 111%; in the test with 786-0 renal, 105%; with COLO 205 colon it was 129%.

Take `C=C1C(=O)O[C@H]2[C@H]1CC/C(COC(=O)NCc1cn(C)c3ccccc13)=C\CC[C@@]1(C)O[C@@H]21`: the growth in the test on NCI-H23 lung was 38.4%; in the test on NCI-H226 lung, 35.8%; in the test with NCI-H322M lung, 80.6%; in the test with HOP-62 NSCLC it was 32.8%; in the test with NCI-H460 lung it was 5.72% (active); with NCI-H522 lung it was -80.2% (active). Moreover, the growth was 21% in the test with A549/ATCC NSCLC, -87.8% (active) in the test on 786-0 renal and -75.3% (active) in the test with COLO 205 colon.

For the compound `CC(C)CCC(=O)[C@@H](C)[C@H]1[C@@H](OC2OCC(O)C(O)C2NS(C)(=O)=O)C[C@H]2[C@@H]3CC=C4C[C@@H](O)CC[C@]4(C)[C@H]3CC[C@]12C` (some centres undefined), the growth in the test with NCI-H23 lung is 56.8%; in the test on NCI-H226 lung, 52.4%; with NCI-H322M lung, 68.5%; with HOP-62 NSCLC, 8.62% (active); with NCI-H460 lung it was 12.1%; with NCI-H522 lung, 20.7%. In addition, the figures for the growth in the test on A549/ATCC NSCLC, with 786-0 renal and with COLO 205 colon were 33.4%, -32% (active) and -0.62% (active), respectively.

For `CN(C)c1ccc(C2(Cl)c3ccccc3N(C)c3ccccc32)cc1`, the growth is 44.2% with NCI-H23 lung; 69.1% in the test with NCI-H226 lung; 75.9% with NCI-H322M lung; 29.9% in the test with HOP-62 NSCLC; 36.9% in the test on NCI-H460 lung; 19% in the test on NCI-H522 lung. The growth in the test on A549/ATCC NSCLC was 60%; with 786-0 renal it was 62.1%; in the test with COLO 205 colon, 43.1%.

For `CC(=O)NC1C(O[C@H]2C[C@H]3[C@@H]4CC=C5C[C@@H](O)CC[C@]5(C)[C@H]4CC[C@]3(C)[C@H]2[C@H](C)C(=O)CCC(C)C)OCC(O)C1O` (some centres undefined), the growth in the test with NCI-H23 lung was 65.9%; with NCI-H226 lung, 60.6%; with NCI-H322M lung, 81.3%; with HOP-62 NSCLC it was 52%; in the test on NCI-H460 lung, 22.9%; with NCI-H522 lung, 66.7%. Besides, the figures for the growth in the test with A549/ATCC NSCLC, with 786-0 renal and in the test on COLO 205 colon were 53.1%, 1.28% (active) and 30.1%, respectively.

With `COc1cc(CN2CCC(N3CCCC3=O)c3ccccc32)cc(OC)c1OC` (centres undefined), the growth with NCI-H23 lung was 63%; in the test with NCI-H226 lung, 85.9%; in the test with NCI-H322M lung, 87.9%; in the test with HOP-62 NSCLC, 95.5%; with NCI-H460 lung it was 89.4%; in the test with NCI-H522 lung it was 55.3%. Further, the figures for the growth in the test on A549/ATCC NSCLC, in the test on 786-0 renal and with COLO 205 colon were 80.7%, 80.4% and 106%, respectively.

Regarding `CC(CN1CCN(CC(C)Nc2ccnc3cc(Cl)ccc23)CC1)Nc1ccnc2cc(Cl)ccc12` (centres undefined), the growth in the test on NCI-H23 lung was 62.3%; with NCI-H226 lung it was 26.6%; in the test with NCI-H322M lung, 20.7%; in the test on HOP-62 NSCLC it was -18.4% (active); in the test on NCI-H460 lung it was -30.4% (active); with NCI-H522 lung, -29.4% (active). Besides, the growth in the test on A549/ATCC NSCLC is 15.7%; with 786-0 renal it was -9.83% (active); with COLO 205 colon, -85% (active).

`COc1cccc(-c2nc3sccn3c2-c2ccnc(NCCN3CCCNS3(=O)=O)n2)c1`: the growth in the test with NCI-H23 lung was 99.4%; with NCI-H226 lung, 81.4%; with NCI-H322M lung, 95.6%; in the test with HOP-62 NSCLC, 123%; in the test with NCI-H460 lung, 68.8%; with NCI-H522 lung, 92.2%. In addition, the growth is 99.2% in the test with A549/ATCC NSCLC, 77.5% with 786-0 renal and 51.5% in the test on COLO 205 colon.

Take `O=c1oc2ccccc2cc1-c1cc(-c2ccc(-c3cc(-c4cc5ccccc5oc4=O)nc(-c4cc5ccccc5oc4=O)c3)cc2)cc(-c2cc3ccccc3oc2=O)n1`: the growth with NCI-H23 lung is 98.5%; in the test with NCI-H226 lung, 97.8%; in the test with NCI-H322M lung, 108%; in the test with HOP-62 NSCLC it was 93.3%; in the test on NCI-H460 lung it was 106%; in the test on NCI-H522 lung it was 97%. Moreover, the figures for the growth in the test with A549/ATCC NSCLC, in the test with 786-0 renal and in the test with COLO 205 colon were 101%, 107% and 103%, respectively.

For `NNC(=O)CSc1nc2scc(-c3ccccc3)c2c(=O)n1-c1ccccc1`, the growth was 101% in the test with NCI-H23 lung; 84% with NCI-H226 lung; 122% with NCI-H322M lung; 91.4% with HOP-62 NSCLC; 110% with NCI-H460 lung; 91.4% in the test with NCI-H522 lung. Also, the growth with A549/ATCC NSCLC is 115%; in the test on 786-0 renal it was 86.8%; with COLO 205 colon, 107%.

In the case of `N/N=C(\C(=N\N)c1ccccc1)c1ccccc1`, the growth with NCI-H23 lung was 98.8%; with NCI-H226 lung it was 88.2%; in the test with NCI-H322M lung, 94.6%; with HOP-62 NSCLC, 91.7%; with NCI-H460 lung, 108%; with NCI-H522 lung it was 86.6%. The growth is 101% in the test with A549/ATCC NSCLC, 97.6% with 786-0 renal and 108% in the test with COLO 205 colon.

As for `COc1cc(CN(CCC(O)N2CCCC2=O)Cc2ccc3c(c2)OCO3)cc(OC)c1OC` (centres undefined), the growth with NCI-H23 lung is 108%; in the test on NCI-H226 lung, 104%; in the test with NCI-H322M lung, 90.3%; in the test with HOP-62 NSCLC, 103%; in the test on NCI-H460 lung it was 106%; in the test with NCI-H522 lung it was 95.4%. Also, the growth was 106% with A549/ATCC NSCLC, 94.1% in the test with 786-0 renal and 120% with COLO 205 colon.

For the compound `O=C1OCC2=C1C(c1ccccc1)c1cc3c(cc1N2CCO)OCO3` (centres undefined), the growth in the test with NCI-H23 lung is 42.5%; in the test on NCI-H226 lung it was 49%; in the test with NCI-H322M lung it was 85.8%; in the test on HOP-62 NSCLC, 40.3%; with NCI-H460 lung, -3.16% (active); in the test on NCI-H522 lung, -23.7% (active). Also, the growth with A549/ATCC NSCLC was 58.7%; in the test with 786-0 renal, 32.1%; in the test on COLO 205 colon, -8.27% (active).

Take `COc1ccc2c(c1)N(Cc1ccc(Cl)cc1)CCC2N1CCCC1=O` (centres undefined): the growth with NCI-H23 lung was 52.7%; in the test on NCI-H226 lung it was 46.5%; in the test with NCI-H322M lung, 39.9%; in the test with HOP-62 NSCLC, 52.4%; with NCI-H460 lung, 39.1%; with NCI-H522 lung, 32%. The figures for the growth with A549/ATCC NSCLC, in the test with 786-0 renal and with COLO 205 colon were 44.4%, 48.6% and 67.3%, respectively.

For the compound `CC(C)=CC[C@@H]1CC2(CC=C(C)C)C(=O)C(OC3(C(=O)c4ccccc4)C(=O)C4(CC=C(C)C)C[C@@H](CC=C(C)C)C(C)(C)C(CC=C(C)C)(C4=O)C3=O)(C(=O)c3ccccc3)C(=O)C(CC=C(C)C)(C2=O)C1(C)C` (some centres undefined), the growth in the test with NCI-H23 lung is 10.3%; in the test with NCI-H226 lung, -4.96% (active); in the test with NCI-H322M lung, 3.49% (active); in the test on HOP-62 NSCLC, 0.307% (active); with NCI-H460 lung, -9.89% (active); in the test with NCI-H522 lung, -28.8% (active). For the same compound, the growth was 6% (active) in the test with A549/ATCC NSCLC, 11.6% in the test with 786-0 renal and -22.3% (active) in the test on COLO 205 colon.
